LASV entry inh: Lassa virus entry inhibition; Potency, µM (top dose mostly 49.2 µM), usual class: inhibitors; actives 4.1% (n = 18,000); Lassa virus pseudotyped entry inhibition, cell-based qHTS
Marburg entry: blocks Marburg virus binding or cell entry; Marburg virus pseudotype entry/binding inhibition, cell-based; Potency, µM (top dose mostly 49.2 µM), actives largely listed as inhibitors; actives 6.5% (n = 18,000)
Hits are given with their value; . = inactive; ? = inconclusive; / = not tested or not shown; ! = not confirmed by another sample; [ ] = remark or other dose. Only some compounds are listed: those with a hit (about 7.1% of all), similar ones and a draw of the others. Calls come from the whole dose curve; tested in HEK293 cells.

SMILES	LASV entry inh	Marburg entry
CC1CC[C@@]2(NC1)O[C@@H]1C[C@H]3C4CC=C5C[C@@H](O)CC[C@]5(C)C4CC[C@]3(C)[C@H]1[C@@H]2C (some centres undefined)	.	.
COc1ccc(C(C)(C)C)cc1N1C(=O)[C@@H]2CSCCS(=O)(=O)N2C1=O	.	.
COP(=S)(OC)Oc1ccc([N+](=O)[O-])c(C)c1	.	.
C=C1C(=O)[C@]23[C@H](O)[C@H]1CC[C@H]2[C@@]12COC3(O)[C@H](O)[C@@H]1C(C)(C)CC[C@@H]2O	?	18µM
CC(C)C[C@H](NC(=O)[C@H](CCc1ccccc1)NC(=O)CN1CCOCC1)C(=O)N[C@@H](Cc1ccccc1)C(=O)N[C@@H](CC(C)C)C(=O)[C@@]1(C)CO1	11µM	?
CN(C)CCN1C(=O)c2ccccc2N(C)c2ccccc21	?	35.5µM!
COCCN(C)C(=O)c1cnn(-c2ncc3c(n2)-c2ccccc2CCC3)c1C1CC1	.	.
Cc1ccc2c(CC(=O)N3CCOc4ccc(CN5C[C@@H](C)O[C@@H](C)C5)cc4C3)cc(=O)oc2c1	.	.
c1ccc(N2CCN(CCCOc3ccc4c(c3)OCO4)CC2)cc1	.	.
Oc1ccc(C2Oc3cc(O)cc(O)c3CC2O)cc1 (centres undefined)	.	.
CSCC[C@H](NC(=O)[C@H](CC(C)C)NC(=O)CNC(=O)[C@H](Cc1ccccc1)NC(=O)[C@H](Cc1ccccc1)NC(=O)[C@H](CCC(N)=O)NC(=O)[C@H](CCC(N)=O)NC(=O)[C@@H]1CCCN1C(=O)[C@H](CCCCN)NC(=O)[C@@H]1CCCN1C(=O)[C@H](CCCN=C(N)N)NC(=O)CCCCC1SCC2NC(=O)NC21)C(N)=O (some centres undefined)	.	.
COC(=O)[C@H](CO)N1C(=O)[C@@H]2[C@@H](C1=O)[C@H]1C=C[C@@H]2C1	.	.
O=C(CCCN1CCC(O)(c2ccc(Cl)cc2)CC1)c1ccc(F)cc1	?	12.6µM
CCCN1CCc2cccc3c2C1Cc1ccc(O)c(O)c1-3 (centres undefined)	?	.
CC(C)=CCCC1(C)C=Cc2c(O)c3c(c(CC=C(C)C)c2O1)OC12C(CC4CC1C(C)(C)OC2(C/C=C(/C)C(=O)O)C4O)C3=O (centres undefined)	10µM	.
CC(C)[C@@]1(NC(=O)[C@@H]2C[C@H]3c4cccc5[nH]cc(c45)C[C@@H]3N(C)C2)O[C@]2(O)[C@H]3CCCN3C(=O)[C@H](Cc3ccccc3)N2C1=O	.	?
O=C(O)c1ccncc1	.	.
O=C(OC1Cc2c(O)cc(O)cc2OC1c1cc(O)c(O)c(O)c1-c1c(C2Oc3cc(O)cc(O)c3CC2OC(=O)c2cc(O)c(O)c(O)c2)cc(O)c(O)c1O)c1cc(O)c(O)c(O)c1 (centres undefined)	.	11µM
NCCNC(=O)Cc1ccc(NC(=O)Cc2ccc(Nc3ncnc4c3ncn4[C@@H]3O[C@H](CO)[C@@H](O)[C@H]3O)cc2)cc1	.	.
OCC1OC(n2cnc3c(=S)nc[nH]c32)C(O)C1O (centres undefined)	?	3.55µM
CCN1CCCC1CNC(=O)c1cnn(-c2nccc(-c3ccccc3OC)n2)c1-c1ccco1 (centres undefined)	.	?
Nc1ncn(C2CC(O)C(CO)O2)c(=O)n1 (centres undefined)	.	.
O=C1CC[C@@H](C(=O)N2CSC[C@H]2C(=O)O)N1	.	.
CCCCCCCCCCCCCCC[C@@H](O)[C@H](CO)NC(=O)CCCCCCC	.	.
CC(C)C1C(=O)N(Cc2cn(CCC3OCCCO3)nn2)CCS(=O)(=O)N1Cc1ccc(-c2cccc(N(C)C)c2)cc1 (centres undefined)	.	.
SMILES	LASV entry inh	Marburg entry
COC(=O)[C@H](CC(C)C)NC(=O)c1ccc(NC[C@@H](N)CS)cc1-c1cccc2ccccc12	11µM	11µM
NCCO	.	.
C=C1C(=O)O[C@@H]2[C@H]3O[C@]3(C)CCC=C(C)CC[C@@H]12	22.4µM	15.8µM
COc1ccc2c(c1)O[C@@H](c1cccc(C(F)(F)F)c1)[C@H](OC(=O)NCc1ccco1)C2=O	.	.
CC(C)CC(=O)N[C@H](C(=O)N[C@H](C(=O)N[C@@H](CC(C)C)[C@H](O)CC(=O)N[C@@H](C)C(=O)N[C@@H](CC(C)C)[C@H](O)CC(=O)O)C(C)C)C(C)C	.	.
Cc1nc2ccccc2nc1CN1CCOc2ccc(CN3CCc4sccc4C3)cc2C1	.	.
COc1ccc(NC(=O)C[C@@H]2C(=O)N(c3ccc(OC)cc3)CC2(C)C)cc1	.	.
CN(C)CCN(C)C1CN(CCc2ccccc2)S(=O)(=O)C1 (centres undefined)	.	.
CNC(=O)Oc1ccc2c(c1)[C@]1(C)CCN(C)[C@@H]1N2C	.	.
CN(CCO)C(=O)c1cn(C2CCN(Cc3ccc(C(F)(F)F)cc3)CC2)nn1	.	.
O=C1OCCN1C(=O)[C@H]1[C@H](c2ccc(F)cc2)C(c2cccc(Cl)c2)=NN1c1ccc(Br)cc1	.	?
Oc1cc(O)c2c(c1)OC(c1cc(O)c(O)c(O)c1)C(O)C2 (centres undefined)	.	?
C[N+](C)(CCCCCC[N+](C)(C)CCCN1C(=O)c2ccccc2C1=O)CCCN1C(=O)c2ccccc2C1=O	.	.
CCC(=O)OC1CCC2C3CCC4=CC(=O)CC[C@@]4(C)C3CC[C@]12C (some centres undefined)	.	.
CCCNC(=O)[C@H]1O[C@@H]1C(=O)N[C@H](C(=O)N1CCC[C@H]1C(=O)OC)[C@@H](C)CC	10µM	2.5µM
CCN(CC)Cc1ccc(Nc2ccnc3cc(Cl)ccc23)cc1O	?	1.8µM
O=C(N/N=C/c1ccccc1O)c1ccncc1	10µM	.
CSC[C@H]1CN(Cc2ccccc2)C(=O)[C@H]1CC(=O)Nc1ccccc1	.	.
Nc1nc(=S)c2ncn([C@H]3O[C@@H](CO)[C@@H](O)[C@@H]3O)c2[nH]1	?	2µM
CCO[C@@H]1C[C@@]1(C=C[C@@H](C)[C@H](OC)c1ccccc1Br)C(=O)OC	.[8.59 µM]	.[8.59 µM]
CN(C)c1ccc(O)c2c1C[C@H]1C[C@H]3[C@H](N(C)C)C(=O)C(C(N)=O)=C(O)[C@@]3(O)C(=O)C1=C2O	.	.
C=CCO[C@@H](Cn1ccnc1)c1ccc(Cl)cc1Cl	.	.
COc1ccccc1CC(=O)NCC1Cc2cc(F)cc(-c3cncnc3)c2O1 (centres undefined)	.	.
C[N+](C)(C)CCOC(=O)C(O)(c1ccccc1)c1ccccc1	.	.
O=C(OC1Cc2c(O)cc(O)cc2OC1c1cc(O)c(=O)c2c(O)c(O)cc(C3Oc4cc(O)cc(O)c4CC3OC(=O)c3cc(O)c(O)c(O)c3)c2c1)c1cc(O)c(O)c(O)c1 (centres undefined)	.	1.3µM
SMILES	LASV entry inh	Marburg entry
CC(=O)OC1CC2C(C)(C)C(O)CC[C@@]2(C)C2CC[C@@]3(C)C(c4ccoc4)OC(=O)C4OC43[C@]12C (some centres undefined)	.	?
O=[S+]1([O-])C[C@H](N2CC[C@@H](O)C2)[C@H](COCc2ccccc2)N1	?	.
O=C(NC[C@@H]1CCCN2CCCC[C@H]12)c1cnn(-c2nccc(-c3cc4ccccc4o3)n2)c1C1CC1	?	11µM
COc1ccc2c(c1OC)C(Cc1ccccc1)N1CCc3cc4c(cc3C1=C2)OCO4 (centres undefined)	25µM	?
N#Cc1cc2c(OCC(O)CN3CCN(C(c4ccccc4)c4ccccc4)CC3)cccc2[nH]1 (centres undefined)	15.8µM	8.91µM
COc1ccc(C[C@H]2NC[C@H](O)[C@H]2OC(C)=O)cc1	3.5e-05µM	?
Clc1ccc(COC(Cn2ccnc2)c2ccc(Cl)cc2Cl)cc1 (centres undefined)	35µM!	?
CN(C)CCCN1c2ccccc2Sc2ccc(C(F)(F)F)cc21	?	11µM
COc1cc(COc2cc(N)c(Cl)cc2C(=O)CCC2CCN(CCNS(C)(=O)=O)CC2)cc(OC)c1	?	7.9µM
CCCCC[C@H](O)/C=C/[C@@H]1[C@@H](C/C=C\CCCC(=O)O)[C@@H](O)C[C@H]1O	.	.
CNCCC(Oc1ccccc1OC)c1ccccc1 (centres undefined)	.	?
